ROC1-CUL1 inh: human ROC1-CUL1 E3 ligase inhibition. P62877+Q13616. in vitro K48 di-Ub FRET, acceptor:donor ratio, 45 min. inhibition, % at 10 µM. actives 0.6% (n = 140,000). AID 1347404; in the data active = inhibition above about 25%
Target sequence (P62877 whole entry, looked up): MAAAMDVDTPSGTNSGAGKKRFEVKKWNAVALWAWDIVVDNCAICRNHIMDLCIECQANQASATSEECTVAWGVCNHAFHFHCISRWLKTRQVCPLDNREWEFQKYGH
Target sequence (Q13616 whole entry, looked up): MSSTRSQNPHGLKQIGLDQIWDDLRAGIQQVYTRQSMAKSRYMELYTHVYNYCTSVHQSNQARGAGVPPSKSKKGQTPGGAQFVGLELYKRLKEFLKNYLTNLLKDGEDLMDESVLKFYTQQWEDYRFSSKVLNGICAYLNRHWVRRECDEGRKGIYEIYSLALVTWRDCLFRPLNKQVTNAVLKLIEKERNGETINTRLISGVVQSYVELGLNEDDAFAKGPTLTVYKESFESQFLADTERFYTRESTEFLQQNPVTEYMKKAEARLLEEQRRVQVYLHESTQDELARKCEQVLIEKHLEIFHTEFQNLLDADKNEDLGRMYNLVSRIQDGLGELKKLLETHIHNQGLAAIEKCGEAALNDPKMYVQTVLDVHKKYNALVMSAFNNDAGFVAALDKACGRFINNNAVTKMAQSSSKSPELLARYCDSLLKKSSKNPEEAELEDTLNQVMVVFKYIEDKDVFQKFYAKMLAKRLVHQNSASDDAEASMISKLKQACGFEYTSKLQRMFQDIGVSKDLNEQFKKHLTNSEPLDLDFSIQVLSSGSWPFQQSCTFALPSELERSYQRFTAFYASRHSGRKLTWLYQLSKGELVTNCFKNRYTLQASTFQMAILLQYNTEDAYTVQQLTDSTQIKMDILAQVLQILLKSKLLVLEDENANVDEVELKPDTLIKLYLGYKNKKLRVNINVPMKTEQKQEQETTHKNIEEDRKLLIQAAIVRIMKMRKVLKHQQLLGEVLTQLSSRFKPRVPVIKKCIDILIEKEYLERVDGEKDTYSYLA
* = called active by the depositor. The full list was thinned out, with hits kept by preference.

For CCOC(=O)C1CCN(S(=O)(=O)c2ccc(OCC)cc2)CC1 the results were ROC1-CUL1 inh 5.7.
`CCC(=O)NNc1cc(N2CCCC2)nc(N2CCCC2)n1` gave ROC1-CUL1 inh 74.5*.
For CC(=O)N1CCc2cc(S(=O)(=O)NC(CC(C)C)C(=O)NCCc3cccc(C)c3)ccc21 (stereo not given) the results were ROC1-CUL1 inh 44.5*.
For CCCCNC(=O)N1CCN(Cc2ccccc2)CC1 the results were ROC1-CUL1 inh 9.5.
`CC1=NN(c2ccccc2)C(=O)/C1=C/c1ccc(OCCCOc2ccccc2)cc1` gave ROC1-CUL1 inh -9.9.
Screening O=C1NC(=S)N(c2ccccc2)C(=O)/C1=C/c1cccn1-c1ccc(Br)cc1 returned ROC1-CUL1 inh 5.3.
Screening COc1cc(/C=C2\C(=O)N(c3ccc(S(N)(=O)=O)cc3)N=C2C)cc(Br)c1OCC(C)C returned ROC1-CUL1 inh -4.1.
`O=C1C(=O)C(C(=O)/C=C/c2cccc(Cl)c2)C=C(Br)C=C1Br` (stereo not given) gave ROC1-CUL1 inh 87.0*.
COC(=O)c1cc(NC(=O)C23CCC(C)(C(=O)C2)C3(C)C)cc(C(=O)OC)c1 (stereo not given) was read as ROC1-CUL1 inh 6.8.
`Cc1cc(CO)c(C)n1-c1ccccc1F` gave ROC1-CUL1 inh 1.3.
`COCC1CCN(Cc2ccc(OCC(O)CN3CCCC3)c(OC)c2)CC1` (stereo not given) gave ROC1-CUL1 inh -0.7.
`Cc1ccc(-c2c(C)sc(NC(=O)C3CCCO3)c2C(N)=O)cc1` (stereo not given) gave ROC1-CUL1 inh -5.6.
For CCOC(=O)C1=C(C)N=c2s/c(=C\c3cc4c(cc3Br)OCO4)c(=O)n2C1c1ccc(Cl)cc1 (stereo not given) the results were ROC1-CUL1 inh -3.0.
`COCC1CCCN(C(=O)c2coc(CN3CCN(Cc4ccccc4)CC3)n2)C1` (stereo not given) gave ROC1-CUL1 inh -2.9.
`CC1(N2CCCCC2)C(=O)c2ccccc2C1=O` gave ROC1-CUL1 inh 0.5.
Cc1ccccc1N1C(=O)/C(=C/c2cccn2-c2cccc(C(=O)O)c2)C(=O)NC1=S was read as ROC1-CUL1 inh 102.3*.
Screening Cc1occc1C(=O)N/N=C/c1ccc([N+](=O)[O-])o1 returned ROC1-CUL1 inh -6.7.
`NN1C(=O)/C(=C/c2ccc(O)c(Br)c2)SC1=S` gave ROC1-CUL1 inh 50.1*.
`Cc1cccc(C)c1OCCNC(=O)C(Cc1ccccc1)NC(=O)c1ccccc1` (stereo not given) gave ROC1-CUL1 inh 4.2.
Cc1ccc(N2NC(=O)/C(=C/c3ccccc3OCc3ccccc3)C2=O)cc1 was read as ROC1-CUL1 inh 7.1.
`O=[N+]([O-])c1ccc2nc(-c3ccc(Br)cc3)cn2c1` gave ROC1-CUL1 inh 5.4.
For CCC(C)Oc1ccc(/C=C2\C(=O)N(c3ccccc3)N=C2C)cc1Br (stereo not given) the results were ROC1-CUL1 inh 19.1.
For CCN(CC)c1ccc(/C=C2\SC(=O)N(Cc3ccc(F)cc3)C2=O)cc1 the results were ROC1-CUL1 inh -3.5.
CCc1cccc(C)c1NC(=O)c1nnn(-c2ccc(C)cc2C)c1C was read as ROC1-CUL1 inh 0.5.
CCOC(=O)C1C(C)=NC(=S)C(C#N)=C1c1ccc(OC)cc1 (stereo not given) was read as ROC1-CUL1 inh 6.4.
For CCOC(=O)C1=C(c2ccccc2)N=c2s/c(=C\c3cc([N+](=O)[O-])ccc3O)c(=O)n2C1c1cccc(OC)c1 (stereo not given) the results were ROC1-CUL1 inh 59.8*.
For CN(C)c1ccc(/C=C/C(=O)c2ccc3c4c(cccc24)CC3)cc1 the results were ROC1-CUL1 inh 3.5.
Screening O=c1c(Cl)nc(Cl)cn1-c1ccc(Cl)c(Cl)c1 returned ROC1-CUL1 inh 32.4*.
`COc1ccc(-c2cnccn2)cc1OC` gave ROC1-CUL1 inh -10.2.
`CC1=C(C(=O)OC(C)C)C(c2ccc(C(C)C)cc2)N2C(=O)CCSC2=N1` (stereo not given) gave ROC1-CUL1 inh 5.3.
`CCOC(=O)C1=C(C)N=c2s/c(=C\c3ccc(O)cc3)c(=O)n2C1c1ccc(OCC)cc1` (stereo not given) gave ROC1-CUL1 inh 1.7.
`O=C(/C=C/c1ccc2c(c1)OCO2)Sc1ccc(Cl)cc1` gave ROC1-CUL1 inh 0.0.
`COc1cc(/C=C2/C(=O)NN(c3ccc(F)cc3)C2=O)cc(Cl)c1O` gave ROC1-CUL1 inh -3.1.
`N=C1C(=O)c2c(N)cccc2C(=O)C1Br` (stereo not given) gave ROC1-CUL1 inh 102.5*.
O=C(Nc1ccc2nc(SCC(=O)N3CCOCC3)sc2c1)c1ccc(Br)cc1 was read as ROC1-CUL1 inh -9.7.
For Cc1noc(C)c1CCCNC(=O)c1ccc(N2CCOCC2)nc1 the results were ROC1-CUL1 inh -0.3.
For COc1ccc(C(=O)NCc2ccccc2F)cc1OC1CCN(C(C)=O)CC1 the results were ROC1-CUL1 inh 6.4.

Bioassay records as filed in PubChem BioAssay.
